Screens as filed in PubChem.
KDM5B inhibitor = blocks human KDM5B histone demethylase activity; KDM5B demethylase, FDH-coupled NADH fluorescence (FDH is formaldehyde dehydrogenase); AID 1347165; Q9UGL1; Potency, µM (series often up to 57.7 µM), actives largely listed as inhibitors; 220,000 compounds, 2.6% hits; active = well fitted inhibition curve with a large enough effect; also: 0% is about no effect; nearly all actives have a fitted effect of over 70% in size
Target sequence (Q9UGL1 whole entry, looked up): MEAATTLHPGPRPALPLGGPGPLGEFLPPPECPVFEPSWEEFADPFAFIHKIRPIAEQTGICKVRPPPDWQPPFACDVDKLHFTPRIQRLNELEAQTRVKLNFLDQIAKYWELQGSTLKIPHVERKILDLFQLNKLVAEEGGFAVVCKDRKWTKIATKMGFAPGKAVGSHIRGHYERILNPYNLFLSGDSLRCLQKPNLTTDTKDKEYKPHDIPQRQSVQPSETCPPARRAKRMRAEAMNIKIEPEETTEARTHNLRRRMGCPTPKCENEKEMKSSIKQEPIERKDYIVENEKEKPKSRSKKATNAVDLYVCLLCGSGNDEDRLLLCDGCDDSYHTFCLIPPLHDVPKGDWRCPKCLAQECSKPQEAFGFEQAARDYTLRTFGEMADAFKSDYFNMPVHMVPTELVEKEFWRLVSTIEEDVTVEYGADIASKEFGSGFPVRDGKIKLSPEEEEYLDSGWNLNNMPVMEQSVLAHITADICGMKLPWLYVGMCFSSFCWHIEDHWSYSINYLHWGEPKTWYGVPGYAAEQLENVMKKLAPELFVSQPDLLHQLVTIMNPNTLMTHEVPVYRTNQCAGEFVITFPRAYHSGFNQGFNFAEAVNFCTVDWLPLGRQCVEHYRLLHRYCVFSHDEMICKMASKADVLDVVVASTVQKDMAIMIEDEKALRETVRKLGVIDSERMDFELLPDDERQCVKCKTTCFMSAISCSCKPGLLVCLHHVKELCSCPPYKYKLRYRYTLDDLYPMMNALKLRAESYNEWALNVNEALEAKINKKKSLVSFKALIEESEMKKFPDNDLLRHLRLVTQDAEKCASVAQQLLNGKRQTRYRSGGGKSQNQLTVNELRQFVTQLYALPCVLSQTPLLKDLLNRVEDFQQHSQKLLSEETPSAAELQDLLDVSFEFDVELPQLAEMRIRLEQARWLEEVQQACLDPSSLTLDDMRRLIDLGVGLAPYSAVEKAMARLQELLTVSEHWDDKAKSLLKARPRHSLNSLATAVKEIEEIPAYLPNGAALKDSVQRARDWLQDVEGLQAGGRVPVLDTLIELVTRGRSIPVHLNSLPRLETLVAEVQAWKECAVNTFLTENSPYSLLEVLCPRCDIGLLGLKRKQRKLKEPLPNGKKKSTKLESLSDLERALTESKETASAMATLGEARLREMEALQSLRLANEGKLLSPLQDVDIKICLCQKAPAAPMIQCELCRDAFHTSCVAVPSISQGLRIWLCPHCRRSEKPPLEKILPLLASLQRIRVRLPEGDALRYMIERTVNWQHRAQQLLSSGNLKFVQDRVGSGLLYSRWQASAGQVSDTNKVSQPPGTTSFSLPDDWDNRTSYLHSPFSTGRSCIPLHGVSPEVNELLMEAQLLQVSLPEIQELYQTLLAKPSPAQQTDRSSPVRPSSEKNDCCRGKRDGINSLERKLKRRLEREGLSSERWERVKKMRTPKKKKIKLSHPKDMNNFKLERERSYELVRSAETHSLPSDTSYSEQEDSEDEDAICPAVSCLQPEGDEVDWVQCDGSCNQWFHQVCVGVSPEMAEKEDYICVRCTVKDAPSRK
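Compound dilutions met 200 nM (final) KDM5BΔAP for 10 min at room temperature before substrate addition. The substrate mix held 12.5 µM H3K4me3 with cofactors 25 µM α-ketoglutarate and 50 µM Fe²⁺. NADH signal gain over 30 min defined activity.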
The depositor's hits bear a star; i = inactive. This is one part of a sample in which hits are shown more often than they occur. Potency is read from the fitted curve at half-maximal effect.

SMILES | KDM5B inhibitor
Cc1ccc(C(=O)NCc2nc(C)cs2)c(C)c1 | i
COc1ccc(-c2nc(-c3nnn4c3COC(c3ccc(Cl)cc3)C4)no2)cc1OC (stereo not given) | 28µM*
Cn1ccc(NC(=O)CCc2ncc(-c3ccc(Cl)cc3)o2)n1 | i
O=Cc1c(-c2ccccc2)c(C=O)n2ccccc12 | i
Cc1nn(C)cc1C(=O)N1CCC2(CC1)CN(c1ncccn1)CC2CO (stereo not given) | 28µM*
Cc1nn2c(c1-c1ccccc1OCc1ccccc1)N(Cc1nccn1C)CCC2 | i
Cc1ccccc1CC(=O)NCc1nnc2cc(-c3nc(C4CC4)no3)ccn12 | 28µM*
COc1ccc(C(C)NC(=O)c2noc(-c3ccc[nH]c3=O)n2)cc1OC (stereo not given) | 32µM*
CN(C)c1ccc(C(=O)N2CCN3C(=O)N(CC(N)=O)C(=O)[C@@H]3C2)cc1 | i
COc1cccc(N2CCN(CC(=O)NC(=O)NCC(F)(F)F)CC2)c1 | i
Cc1ccc(Cc2ccc(C(=O)O)o2)cc1 | i
Cc1cc2nc3n(c(=O)c2n1CC(=O)Nc1ccc(C(C)C)cc1)CCCCC3 | i
Cc1cn2nc(C(=O)N3CCC(C(=O)NC4CCCCCC4)CC3)cc2c(=O)[nH]1 | i
COc1ccc(C(C)=O)cc1CC(=O)NCc1nnc2ccccn12 | i
CCCC(=O)N1Cc2ccccc2CC2(CCCCN2C)C1 (stereo not given) | i
COC(=O)N1CCCC2(C1)C(=NC1CCCCC1)NC(=O)N2c1cccnc1 (stereo not given) | i
CC1(C(=O)N2CCCC2)CCCc2cnc(Nc3ccccc3)nc21 (stereo not given) | i
COc1ccc(CNC(=O)C2CCN(C(=O)c3cc4c(=O)[nH]c(C)cn4n3)CC2)cc1 | i
O=C([C@@H]1Cc2nc[nH]c2CN1CC1CC1)N1CCCC1 | i
COc1ccc(-c2ccnc3ncnn23)c(F)c1 | 28µM*
Cc1ccc(C2=NC3(CCN(C(=O)COc4ccc(F)cc4)CC3)ON2)cc1 | i
COc1ccc2c(c1)C(C[C@H]1CN(C(=O)C3CC3)CC[C@H]1CC(=O)O)=NCC2 | 40µM*
CN1[C@@H](CCC(=O)N2CCc3ccccc32)CNC(=O)[C@@H]2[C@H]1CCN2Cc1cccs1 | i
CS(=O)(=O)NC1CCN(C(=O)c2cc(Br)ccc2F)CC1 | i
O=C(CC1CCCC1)NCC1CCCCC(=O)N1 (stereo not given) | i
SMILES | KDM5B inhibitor
O=C1N(C2CCN(Cc3ccncc3F)CC2)C(c2ccncc2)C12CCCCC2 (stereo not given) | i
COc1ccc(-c2cc(C(=O)NCc3c(C)cc(C)[nH]c3=O)c3c(c2)N(C)CCO3)cc1 | 32µM*
O=C(NNC(=O)C1CCCCC1)c1ccc(Cl)c(Cl)c1 | i
Cc1ccccc1NC(=O)c1cnc2c(c1)N(C(=O)Cc1ccc(C(C)C)cc1)CCC2 | i
O=C(Cc1c[nH]c2ccccc12)NCC(=O)N1CCCCCNC(=O)CC1c1ccccc1 (stereo not given) | i
Cc1[nH]c2ccc(F)cc2c1CC(=O)NCC(C)C | i
N#Cc1ccccc1COC(=O)c1ccccc1C(=O)c1ccccc1 | i
Fc1ccc2nc(CO[C@H]3CN(Cc4ccccc4)C[C@H]3F)[nH]c2c1 | i
CCCCn1c(NCc2c[nH]c3ccccc23)nc2ccccc21 | i
O=C(NCC1CC1)c1cccc(OC2CN(Cc3cccc(F)c3)C2)c1 | i
O=C(Cc1ccccc1)N1CCN(c2cc(-c3ccccc3)[nH]n2)CC1 | i
OCCOc1ccc(CNc2nc(-c3ccccc3)nc3ccccc23)cc1 | i
Cc1ncccc1C(=O)N1CCCCCCN(C)C(=O)[C@@H]2CCC[C@@H]21 | i
O=C(NCc1nnc2c(-c3nc(C4CC4)no3)cccn12)c1cccc(F)c1 | 25µM*
CCOc1cc(=O)n2c(c1C(=O)Nc1cc(Cl)ccc1OC)CCCC2 | i
Brc1ccc(-c2ccnc3nc(C4CCCO4)nn23)s1 (stereo not given) | i
O=C(NC1CCCCC1)N1CCCC(c2nn[nH]n2)C1 (stereo not given) | i
CC(C)CCNC(=O)c1cc(-c2ccncc2)nc2ccc(S(=O)(=O)N3CCOCC3)cc12 | i
COCCCNC(=O)c1nc(-c2cccc3[nH]ccc23)no1 | i
O=C(Cn1nc(C(=O)O)c2ccccc2c1=O)NC(=O)c1ccc(Cl)cc1 | i
COc1cc(OC)c(CNC(=O)c2c(C)noc2-c2cccs2)c(OC)c1 | i
Cc1nc2c(s1)C[C@@H]1[C@](C)(CO)[C@H](O)CC[C@@]1(C)[C@@H]2CC(=O)NCc1cccnc1 | i
COc1ccc(-c2cn3c(n2)N(C(=O)Cc2ccccc2)CCC3)cc1 | i
CC(C)S(=O)(=O)N1CCC2(CC1)CC(N1CCN(c3ccccn3)CC1)CCO2 (stereo not given) | i
O=C(NC1CCN(c2cc(-c3cccs3)[nH]n2)C1)c1ccccc1Cl (stereo not given) | 14µM*
SMILES | KDM5B inhibitor
Cc1ccc(OCCNC(=O)c2cc3ccccc3oc2=O)c(C)c1 | i
Cc1cc2nc(-c3cccc(NC(=O)c4cccnc4)c3C)oc2cc1C | i
Cc1ccc(NCc2ccccc2CO)c(C)c1 | i
CCCNC(=O)c1cc(-c2ccncc2)nc2ccccc12 | i
Cc1nn2c(c1-c1ccccc1-c1ccccc1)N(Cc1ccccc1)CCC2 | 32µM*
CCOC(=O)c1nnn(C(CC)C(=O)Nc2cccc(OC)c2)c1C(=O)OCC (stereo not given) | i
O=C(Nc1ccc(Cl)cc1)c1ccc(Cn2ccn3nc4c(c3c2=O)CCCC4)cc1 | i
O=C(NCCc1ccc(Cl)cc1)c1nc(-c2cccc(F)c2)c2cnccn12 | 28µM*
O=C1c2cnc(-c3ccccc3OCc3ccccc3)nc2OCCN1CC1CC1 | 32µM*
CCOC(=O)C1CCCN(C(=O)c2coc(COc3cccc(F)c3F)n2)C1 (stereo not given) | i
CCc1noc(-c2cn(C3CCN(C(=O)c4ccc(F)c(F)c4)CC3)nn2)n1 | i
CN(C)c1ncc2c(n1)C(C)(C(=O)Nc1ccncc1)CCC2 (stereo not given) | 32µM*
CCc1nc(-c2c3n(c(=O)n(CC(=O)Nc4ccccc4OC)c2=O)CCCCC3)no1 | i
CCn1ncc(NC(=O)Cn2ncc3cc(-c4cc(F)ccc4F)ccc32)n1 | 20µM*
Cc1cc(C[C@@H]2COC[C@@H]2NC(=O)c2csc(Cc3ccccc3)n2)on1 | i
CC(C)n1c(C2CCN(C(=O)c3n[nH]c4ccccc34)CC2)nn(C)c1=O | i
COc1cc(C(=O)/C=C/c2ccc(SC)cc2)ccc1O | i
CCOc1ccc(OC(=O)c2ccc3c(c2)NC(=O)CS3)cc1 | i
CN(Cc1cccnc1)C1CN(C(=O)c2ccc3ccccc3n2)C1 | i
CS(=O)(=O)N1CCC(CC(=O)N2CC=C(c3ccccc3)CC2)C1 (stereo not given) | i
Cc1cccc(C(=O)OC(C)C(=O)c2ccc(F)cc2)c1O (stereo not given) | i
O=C(c1ccco1)N1CCC(N2CCCC(C(=O)N3CCCC3)C2)CC1 (stereo not given) | i
